# Screens (PubChem BioAssay)
# This is a sample that favours compounds with a hit; in the whole collection about 20% have one here.
# Shiga inhibitor – A qHTS for Small Molecule Inhibitors of Shiga Toxin | 9.2% of 290,000 active | AID 2315, 2010 | inhibition, % at 38.7 µM | Vero cells, Shiga toxin protein synthesis inhibition reporter; in the data active = inhibition mostly above about 28%, no sharp cut-off; inactive = mostly below about 43%
# Pf growth 48h – Primary qHTS for delayed death inhibitors of the malarial parasite plastid, 48 hour incubation; P. falciparum luciferase growth in erythrocytes, 48 h; Potency, µM (top dose mostly 28.7 µM), hits mostly inhibitors; 5.9% of 310,000 active
#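 Read-out is firefly luciferase luminescence from an integrated reporter in P. falciparum, so falling signal marks reduced parasite growth. Infected erythrocytes were at 2% hematocrit and 0.1% parasitemia (final) in Albumax-supplemented RPMI 1640.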
# HCMV antiviral – qHTS Assay for inhibitors of the human cytomegalovirus (HCMV); HFF cells, HCMV-luciferase reporter, 72 h; hits give low values; activity change, negative = inhibition, % at 57.5 µM; 4.5% of 410,000 active; AID 1259415, 2018; in the data active = activity change below about -60%; inconclusive = no clear call, values can overlap the other calls; inactive = above about -39%
#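 Two compound doses tested in HFFs infected with HCMV-luciferase, MOI 1 PFU/cell, 72 h at 37C. Lysate luminescence read with OneGlo; data normalized against buffer-only and 10uM Salinomycin inhibitor controls.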
# Cycloheximide cs – Cycloheximide Counterscreen for Small Molecule Inhibitors of Shiga Toxin; max response, %; 12% of 300,000 active; cell reporter, cycloheximide protein synthesis inhibition counterscreen; in the data active = max response mostly above about 13%, no sharp cut-off; inactive = mostly below about 14%; note: read at 38.3 µM for the half of the compounds with a filed dose
# Pf growth 96h – Primary qHTS for delayed death inhibitors of the malarial parasite plastid, 96 hour incubation. P. falciparum luciferase reporter growth, 96 h. Potency, µM (series often up to 28.7 µM), most hits filed as inhibitors. AID 504834, 2011. 6.9% of 320,000 active
#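 Compounds incubated with erythrocytes infected by luciferase-expressing P. falciparum (2% hematocrit, 0.05% parasitemia final) for 96 hours, 37 C in 5% CO2. Growth inhibition scored as decreased luciferase luminescence.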
# Hits are given with their value; i = inactive; ? = inconclusive; nt = no result given. Unless noted, calls come from the whole dose curve; as a rule, active = well fitted inhibition curve with a large enough effect; inconclusive = small, poorly fitted or top-dose-only effect, or another doubt; inactive = no such curve, though single readings can be large or run the other way.
SMILES,Shiga inhibitor,Pf growth 48h,HCMV antiviral,Cycloheximide cs,Pf growth 96h
CC(=O)Nc1ccc(N/C=C/C(=O)c2ccc(C)o2)cc1,70.6,i,i,22.2,nt
CC[C@H](Cc1c(I)cc(I)c(N)c1I)C(=O)O,nt,i,nt,nt,i
O=C(NCCOc1ccccc1)c1ccccc1SCC(=O)N1CCCC1,nt,i,i,nt,?
O=C(O)c1ccc(N=Nc2c(O)[nH]c3cc(Cl)ccc23)cc1,66.8,?,i,35.6,4.65µM
CCOc1ccc(OCc2ccc(C(=O)NCc3ccncc3)o2)cc1,i,i,i,17,i
O=C(Cn1c(=O)c2cccn2c2ccc(F)cc21)N1CCN(c2ccccc2)CC1,nt,nt,i,nt,nt
CC(C)OC(=O)c1cccc(-c2ccc(C=O)o2)c1,80,i,i,77,i
C=C(C)CN(CC)c1nc(N)c2c(N)nc3c(c2c1C#N)CC(=O)N3C12CC3CC(CC(C3)C1)C2,i,nt,-69.4,i,0.928µM
COc1ccc(C2C=C(c3ccc(C)c(C)c3)Nc3ncnn32)c(OC)c1OC (centres undefined),i,nt,?,i,9.3µM
c1ccc(-c2cc(N3CCCCCC3)n[nH]2)cc1,151.3,?,i,48.3,i
Cc1cccc(/C=N\NC(=O)c2sccc2-n2cccc2)c1,114,i,i,65,i
O=C1COCc2ccc(-c3cccc(CO)c3)cc2N1CCc1ccccc1,nt,nt,i,nt,nt
O=S(=O)(Nc1ccc(N2CCOCC2)cc1)c1ccccc1,i,i,i,i,i
COc1ccc(CC(=O)Nc2ccc3nc(Nc4cccc(Cl)c4)cc(C)c3c2)cc1,nt,nt,-102,nt,nt
Cc1nn(-c2ccc(N3CCCCC3)nn2)c(C)c1CCC(=O)Nc1ccc(F)cc1F,nt,nt,i,nt,nt
O=C(c1ccccc1)N1CCOC12CCN(c1ncc(C(F)(F)F)cc1Cl)CC2,i,?,-61.1,i,nt
O=C(N1CCOCC1)N1CCN(Cc2ccccc2)CC1,i,i,i,i,1.7µM
CCN(CC)CCCN(C(=O)c1ccc(OC)cc1)c1nc(-c2ccc(OC)cc2)cs1,i,1.3µM,-63,i,i
CCCCn1c2c(cc(C(=O)OC)c1=O)C(=O)CCC2,nt,nt,i,nt,nt
Cn1c(=O)c2c(SCc3cccnc3)nc(CC(C)(C)C)nc2n(C)c1=O,i,nt,i,i,?
COc1cccc(C(=O)OCC(=O)N2CCc3ccccc3C2)c1,nt,nt,i,nt,nt
Cc1cc2ccccc2c(=O)n1CC(=O)NCC(=O)N1CCCC1,i,i,i,i,12µM
CSc1ncc(Cl)c(C(=O)Nc2c(C)cccc2C)n1,i,i,?,i,4.1µM
CCSc1nn2c(=O)c3ccccc3nc2s1,85,nt,i,48,i
CNC(=O)c1c(NC(=O)c2ccc(S(=O)(=O)N(C)c3ccccc3)cc2)sc2c1CCN(C(C)C)C2,i,0.586µM,i,i,?
Nn1c(-c2ccccn2)nnc1-c1ccccn1,57,i,i,32,?
CCOC(=O)c1ccc(-c2ccc(/C=C(\C#N)c3nc4ccc(C)cc4[nH]3)o2)cc1,nt,nt,-79,nt,nt
C[n+]1c(-c2ccccc2)c2cc(N)ccc2c2ccc(N)cc21,i,?,-99.7,i,i
COc1cccc(NC(=O)Cn2c(=O)n(CCCCC(=O)NCc3ccccc3Cl)c(=O)c3ccccc32)c1,nt,nt,i,nt,nt
